Results from PubChem BioAssay.
Active and inactive are the calls of the source.

Legend:
[1] = probe aNog binding to arrayed compounds – biochemical, biotinylated probe, 635/667 nm fluorescence, primary screen (AID 1115); conditions: small-molecule microarray, higher = more signal;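 also: probe is biotinylated aNog protein used at 0.15 µg/mL for 1 h at 4 C; z-score combines 667 nm fluorescence of each spot with its signal to noise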
[2] = biological target: Torsin-1A-interacting protein 1 (Homo sapiens) (UniProt Q5JTV8); experiment: compound microarray binding of lysate hLAP1 – cell lysate, small-molecule microarray, COS7 lysate, 635/667 nm fluorescence, primary screen (AID 1116); conditions: 635 nm fluorescence, higher = more signal
Chain of Torsin-1A-interacting protein 1 (Homo sapiens) (Q5JTV8 whole entry, looked up): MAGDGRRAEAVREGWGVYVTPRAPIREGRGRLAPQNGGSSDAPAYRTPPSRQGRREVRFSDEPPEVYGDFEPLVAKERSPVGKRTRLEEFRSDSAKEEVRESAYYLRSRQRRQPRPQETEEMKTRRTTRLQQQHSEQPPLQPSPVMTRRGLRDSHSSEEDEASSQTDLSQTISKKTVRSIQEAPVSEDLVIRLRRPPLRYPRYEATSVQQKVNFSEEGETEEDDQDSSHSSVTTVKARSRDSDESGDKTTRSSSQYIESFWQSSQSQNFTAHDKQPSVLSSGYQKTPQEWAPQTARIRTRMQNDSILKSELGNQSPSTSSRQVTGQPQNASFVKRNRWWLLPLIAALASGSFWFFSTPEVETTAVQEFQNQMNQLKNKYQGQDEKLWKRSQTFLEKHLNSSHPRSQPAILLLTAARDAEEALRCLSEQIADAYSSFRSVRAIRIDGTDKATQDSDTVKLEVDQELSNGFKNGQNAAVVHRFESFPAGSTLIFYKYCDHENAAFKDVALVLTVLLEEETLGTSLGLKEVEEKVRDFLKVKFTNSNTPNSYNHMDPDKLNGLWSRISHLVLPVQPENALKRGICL

Albumin (Bos taurus) = Albumin (Bos taurus) (UniProt P02769); experiment: compounds binding labelled BSA control protein – biochemical, small-molecule microarray, Alexa647 label, 635/667 nm fluorescence, artefact control for SMM control protein annotation, profiling panel (AID 1118); conditions: BSA-A647 binding, fluorescence 635 nm, higher = more signal;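 also: score merges 667 nm emission intensity and signal-to-noise per printed compound spot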
Chain of Albumin (Bos taurus) (P02769 whole entry, looked up): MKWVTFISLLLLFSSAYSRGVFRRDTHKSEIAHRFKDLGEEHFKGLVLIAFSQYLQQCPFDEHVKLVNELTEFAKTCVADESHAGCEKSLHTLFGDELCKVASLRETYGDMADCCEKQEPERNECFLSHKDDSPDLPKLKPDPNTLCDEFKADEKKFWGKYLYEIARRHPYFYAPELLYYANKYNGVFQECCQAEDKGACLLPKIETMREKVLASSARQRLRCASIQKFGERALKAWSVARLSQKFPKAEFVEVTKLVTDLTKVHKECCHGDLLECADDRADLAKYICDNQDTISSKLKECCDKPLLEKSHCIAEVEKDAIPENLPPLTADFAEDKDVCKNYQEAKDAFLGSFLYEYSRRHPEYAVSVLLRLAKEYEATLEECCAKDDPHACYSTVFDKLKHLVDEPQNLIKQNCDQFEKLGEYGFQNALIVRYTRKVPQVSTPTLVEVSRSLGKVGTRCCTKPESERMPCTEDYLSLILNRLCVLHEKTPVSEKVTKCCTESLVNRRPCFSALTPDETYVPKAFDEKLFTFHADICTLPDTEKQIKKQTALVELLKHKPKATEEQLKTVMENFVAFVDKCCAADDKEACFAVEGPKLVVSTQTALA

[3] = probe aXIP binding to arrayed compounds – biochemical, NeuroSMM set, 635/667 nm fluorescence, primary screen (AID 1119); conditions: small-molecule microarray, higher = more signal, called active from +8 up or from −8 down;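 also: probe is the protein aXip251-270 applied at 1 µg/mL to compound-printed slides; binding of probe to printed compounds measured as 667 nm fluorescence plus signal to noise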
[4] = probe aNOTCH3 binding on compound microarray – biochemical, small-molecule microarray, 635/667 nm fluorescence, primary screen (AID 1120); conditions: higher = more signal;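 also: probe is a biotin-tagged antibody raised against NOTCH3 rather than NOTCH3 protein; score merges spot fluorescence near 667 nm with spot signal to noise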
[5] = probe aNOTCH2 binding on compound microarray – biochemical, small-molecule microarray, 635/667 nm fluorescence, primary screen (AID 1121); conditions: higher = more signal;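 also: score merges feature fluorescence read at 667 nm with its signal to noise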
[6] = biological target: Carbonic anhydrase 2 (Homo sapiens) (UniProt P00918); experiment: compounds binding carbonic anhydrase 2 – biochemical, small-molecule microarray, Alexa647-labelled CAII, profiling panel (AID 1122); conditions: CAII-A647 binding fluorescence, higher = more signal
[7] = COS7 lysate on small-molecule microarray, probe aHis, 635 nm (AID 1123); conditions: COS7 cell lysate, fluorescence, higher = more signal;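 also: z-score combines 667nm fluorescence intensity with signal-to-noise per printed compound spot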
[8] = probe aLAP1 signal on lysate-treated microarray – cell lysate, small-molecule microarray, COS7 lysate, primary screen (AID 1124); conditions: probe aLAP1, fluorescence, higher = more signal;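 also: lysate comes from COS7 cells expressing LAP1 and is applied at 0.3 µg/mL; score merges spot fluorescence near 667 nm with signal-to-noise over triplicate slides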
Sam68 (KHDRBS1) = experiment: compounds binding KHDRBS1 protein – biochemical, small-molecule microarray, 635 nm fluorescence, primary screen (AID 1125); conditions: higher = more signal;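 also: score merges 667 nm channel intensity with signal to noise over triplicate slides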
[9] = tested on: Chordin-like protein 2 (CHRDL2); experiment: compounds binding chordin-like 2 – biochemical, small-molecule microarray, 635 nm fluorescence, primary screen (AID 1126); conditions: fluorescence 635 nm, higher = more signal;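 also: printed compound slides probed with Chrdl2 protein at 4 µg/mL for 1 h at 4 C; score merges 667 nm emission intensity with signal to noise over three replicate slides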
[10] = biological target: Concanavalin-A (Canavalia ensiformis) (UniProt P02866); experiment: compounds binding concanavalin A lectin – biochemical, small-molecule microarray, Alexa647 label, 635 nm, artefact control for SMM control protein annotation, primary screen (AID 1127); conditions: ConA-A647 binding fluorescence, higher = more signal;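 also: z combines 667 nm emission intensity with signal-to-noise across three replicate slides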
Chain of Concanavalin-A (Canavalia ensiformis) (P02866 whole entry, looked up): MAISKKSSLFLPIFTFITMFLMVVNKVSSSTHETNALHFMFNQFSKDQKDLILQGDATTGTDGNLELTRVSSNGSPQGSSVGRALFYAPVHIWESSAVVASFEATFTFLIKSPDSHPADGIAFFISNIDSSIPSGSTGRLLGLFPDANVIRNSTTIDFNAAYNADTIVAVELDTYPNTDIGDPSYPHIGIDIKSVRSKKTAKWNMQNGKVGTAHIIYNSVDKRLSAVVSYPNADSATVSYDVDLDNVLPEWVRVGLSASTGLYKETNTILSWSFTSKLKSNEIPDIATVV

[11] = compounds binding Alexa647 anti-His antibody – biochemical, small-molecule microarray, 635 nm fluorescence, artefact control for SMM control protein annotation, primary screen (AID 1128); conditions: higher = more signal;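 also: score merges feature fluorescence with signal-to-noise for each printed compound spot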
[12] = tested on: Human papillomavirus type 1a E7 protein (residues 1-88); experiment: HPV1a E7 small-molecule binders, primary screen, biochemical, small-molecule microarray, residues 1-88, 635 nm (AID 1129); conditions: small-molecule microarray binding, fluorescence 635 nm; higher = more signal
[13] = biological target: Focal adhesion kinase 1 (Homo sapiens) (UniProt Q05397); experiment: PTK2 protein binding on printed compound slides – biochemical, small-molecule microarray, 635/667 nm fluorescence, BSA, DTT, primary screen (AID 1130); conditions: 635 nm fluorescence, higher = more signal;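 also: composite of spot emission at 667 nm and signal to noise over triplicate slides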
Chain of Focal adhesion kinase 1 (Homo sapiens) (Q05397 whole entry, looked up): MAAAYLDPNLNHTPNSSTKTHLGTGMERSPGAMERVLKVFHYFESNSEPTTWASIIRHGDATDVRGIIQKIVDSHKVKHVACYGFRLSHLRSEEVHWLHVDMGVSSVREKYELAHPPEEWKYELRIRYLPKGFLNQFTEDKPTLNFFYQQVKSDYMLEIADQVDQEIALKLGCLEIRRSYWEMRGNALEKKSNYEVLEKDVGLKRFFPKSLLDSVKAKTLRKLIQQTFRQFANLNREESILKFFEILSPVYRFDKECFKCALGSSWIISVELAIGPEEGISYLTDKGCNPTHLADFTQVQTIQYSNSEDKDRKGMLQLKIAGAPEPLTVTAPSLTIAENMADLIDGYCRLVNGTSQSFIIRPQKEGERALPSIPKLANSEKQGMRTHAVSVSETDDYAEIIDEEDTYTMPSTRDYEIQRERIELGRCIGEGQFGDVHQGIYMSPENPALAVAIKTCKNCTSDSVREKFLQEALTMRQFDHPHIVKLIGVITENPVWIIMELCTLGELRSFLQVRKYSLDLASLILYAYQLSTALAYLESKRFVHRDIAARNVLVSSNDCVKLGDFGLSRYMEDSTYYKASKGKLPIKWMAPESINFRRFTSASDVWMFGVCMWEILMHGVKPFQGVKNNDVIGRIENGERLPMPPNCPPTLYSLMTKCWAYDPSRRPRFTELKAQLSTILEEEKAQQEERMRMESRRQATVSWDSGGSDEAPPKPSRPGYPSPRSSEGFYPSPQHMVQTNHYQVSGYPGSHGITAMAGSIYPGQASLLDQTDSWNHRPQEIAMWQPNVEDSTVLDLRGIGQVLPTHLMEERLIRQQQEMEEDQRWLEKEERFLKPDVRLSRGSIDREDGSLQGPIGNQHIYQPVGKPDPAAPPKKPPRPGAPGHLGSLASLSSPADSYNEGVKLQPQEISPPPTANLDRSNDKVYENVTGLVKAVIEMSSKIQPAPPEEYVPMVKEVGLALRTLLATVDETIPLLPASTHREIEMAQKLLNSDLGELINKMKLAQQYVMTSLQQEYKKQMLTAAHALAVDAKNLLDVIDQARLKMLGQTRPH

[14] = tested on: Fibrinogen (Alexa647-labelled); experiment: Alexa647-fibrinogen binding to printed small molecules – biochemical, small-molecule microarray, 635/667 nm fluorescence, artefact control for SMM control-protein annotation, profiling panel (AID 1131); conditions: fibrinogen-A647 binding fluorescence, higher = more signal;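 also: z-score merges 667 nm fluorescence with per-spot signal-to-noise over triplicate slides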
[15] = biological target: Follistatin (Homo sapiens) (UniProt P19883); experiment: FST protein binding to printed compounds – biochemical, small-molecule microarray, 635/667 nm fluorescence, primary screen (AID 1132); conditions: 635 nm fluorescence, higher = more signal
Chain of Follistatin (Homo sapiens) (P19883 whole entry, looked up): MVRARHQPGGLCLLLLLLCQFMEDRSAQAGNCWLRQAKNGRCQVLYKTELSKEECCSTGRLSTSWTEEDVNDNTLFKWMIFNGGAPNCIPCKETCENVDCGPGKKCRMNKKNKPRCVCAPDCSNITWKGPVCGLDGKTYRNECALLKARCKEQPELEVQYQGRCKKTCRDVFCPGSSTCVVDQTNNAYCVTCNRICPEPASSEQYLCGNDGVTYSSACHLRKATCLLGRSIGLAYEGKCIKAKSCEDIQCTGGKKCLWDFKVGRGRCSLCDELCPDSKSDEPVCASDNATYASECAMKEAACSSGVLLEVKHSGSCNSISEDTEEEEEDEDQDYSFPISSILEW

[16] = biological target: Fibroblast growth factor 2 (Homo sapiens) (UniProt P09038); experiment: basic fibroblast growth factor binding to printed compounds – biochemical, small-molecule microarray, 635/667 nm fluorescence, primary screen (AID 1133); conditions: FGF2, fluorescence 635/667, higher = more signal
Chain of Fibroblast growth factor 2 (Homo sapiens) (P09038 whole entry, looked up): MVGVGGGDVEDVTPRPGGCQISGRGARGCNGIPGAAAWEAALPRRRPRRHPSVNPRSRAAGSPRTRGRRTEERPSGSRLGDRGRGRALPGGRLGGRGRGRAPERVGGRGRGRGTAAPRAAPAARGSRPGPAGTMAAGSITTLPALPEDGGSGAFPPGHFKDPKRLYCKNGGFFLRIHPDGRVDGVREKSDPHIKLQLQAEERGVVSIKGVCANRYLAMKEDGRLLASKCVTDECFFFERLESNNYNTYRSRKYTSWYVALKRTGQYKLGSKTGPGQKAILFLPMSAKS

[17] = JC-1 mitochondrial potential readout, lung cancer cells – cell-based, A549, JC-1 fluorescence, basal, 24 h, 100 nL, profiling panel (AID 1138); conditions: higher = more signal;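 also: A549 lung adenocarcinoma cells under basal conditions with no added stimulus; test concentration not given here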
Lefty1 = Lefty1 protein binding to printed compounds – biochemical, small-molecule microarray, 635/667 nm fluorescence, primary screen (AID 1139); conditions: fluorescence 635/667, higher = more signal

Question: For `COc1ccc(/C=C/C(=O)c2cccc(OCC(=O)OC(C)(C)C)c2)cc1`, which composite z-score [1] is on record?
Answer: -0.5

Question: And the composite z-score [2]?
Answer: 0.154

Question: What about the composite z-score (Albumin (Bos taurus)) of the same compound?
Answer: 0.396

Question: And the composite Z-score [3]?
Answer: -0.0202 (inactive)

Question: And the composite z-score [4]?
Answer: -0.176

Question: What about the composite z-score [5] of the same compound?
Answer: -0.133

Question: What about the composite z-score [6] of the same compound?
Answer: -0.0082

Question: And the composite z-score [7]?
Answer: 0.872

Question: What about the composite z-score [8] of the same compound?
Answer: 0.651

Question: What about the composite z-score (Sam68 (KHDRBS1)) of the same compound?
Answer: 1.02

Question: What about the composite z-score [9] of the same compound?
Answer: -0.55

Question: What about the composite z-score [10] of the same compound?
Answer: 0.4

Question: What about the composite z-score [11] of the same compound?
Answer: 0.0179

Question: And the composite z-score [12]?
Answer: 0.67

Question: What about the composite z-score [13] of the same compound?
Answer: 0.168

Question: What about the composite z-score [14] of the same compound?
Answer: 0.158

Question: And the composite z-score [15]?
Answer: -0.708

Question: What about the composite z-score [16] of the same compound?
Answer: -0.453

Question: What about the z-score [17] of the same compound?
Answer: 1.57

Question: What about the composite z-score (Lefty1) of the same compound?
Answer: -0.51

Question: For `COCCOC(=O)N1C(=O)[C@@]2(c3cc(C#CC4(O)CCCCCC4)ccc31)[C@H](c1ccccc1OCCO)N1[C@H](c3ccccc3)[C@H](c3ccccc3)OC(=O)[C@H]1[C@@H]2C(=O)Nc1nc2ccccc2s1`, which composite z-score [1] is on record?
Answer: 0.182

Question: And the composite z-score [2]?
Answer: 1.46

Question: What about the composite z-score (Albumin (Bos taurus)) of the same compound?
Answer: 0.655

Question: And the composite Z-score [3]?
Answer: -0.344 (inactive)

Question: What about the composite z-score [4] of the same compound?
Answer: -0.0942

Question: What about the composite z-score [5] of the same compound?
Answer: -0.0843

Question: What about the composite z-score [6] of the same compound?
Answer: 0.53

Question: And the composite z-score [7]?
Answer: 1.16

Question: What about the composite z-score [8] of the same compound?
Answer: 0.417

Question: What about the composite z-score (Sam68 (KHDRBS1)) of the same compound?
Answer: 1.16

Question: What about the composite z-score [9] of the same compound?
Answer: 0.478

Question: And the composite z-score [10]?
Answer: 1.18

Question: And the composite z-score [11]?
Answer: 1.84

Question: And the composite z-score [12]?
Answer: 1.21

Question: What about the composite z-score [13] of the same compound?
Answer: 0.862

Question: What about the composite z-score [14] of the same compound?
Answer: 0.805

Question: What about the composite z-score [15] of the same compound?
Answer: 1.39

Question: What about the composite z-score [16] of the same compound?
Answer: 1.16

Question: What about the z-score [17] of the same compound?
Answer: -1.56

Question: What about the composite z-score (Lefty1) of the same compound?
Answer: 1.5

Question: With `COc1ccc([Si](C)(C)[C@@H]2[C@@H](CCn3cc([C@H](O)c4ccccc4)nn3)O[C@]3(C(=O)N(C)c4c(Br)cc(C)cc43)[C@H]2C)cc1` as the compound, how does the composite z-score [1] read?
Answer: -0.169

Question: What about the composite z-score [2] of the same compound?
Answer: 0.184

Question: And the composite z-score (Albumin (Bos taurus))?
Answer: -0.0364

Question: And the composite Z-score [3]?
Answer: 0.62 (inactive)

Question: What about the composite z-score [4] of the same compound?
Answer: -0.129

Question: What about the composite z-score [5] of the same compound?
Answer: -0.118

Question: And the composite z-score [6]?
Answer: -0.273

Question: And the composite z-score [7]?
Answer: -0.525

Question: What about the composite z-score [8] of the same compound?
Answer: -0.129

Question: And the composite z-score (Sam68 (KHDRBS1))?
Answer: -0.849

Question: What about the composite z-score [9] of the same compound?
Answer: -0.254

Question: And the composite z-score [10]?
Answer: -0.679

Question: What about the composite z-score [11] of the same compound?
Answer: 0.18

Question: And the composite z-score [12]?
Answer: -0.773

Question: What about the composite z-score [13] of the same compound?
Answer: -0.501

Question: What about the composite z-score [14] of the same compound?
Answer: -0.59

Question: What about the composite z-score [15] of the same compound?
Answer: 1.19

Question: What about the composite z-score [16] of the same compound?
Answer: 1.44

Question: What about the z-score [17] of the same compound?
Answer: 0.517

Question: And the composite z-score (Lefty1)?
Answer: -0.166

Question: With `C=CCC(OC(C)=O)[C@@H]1[C@@H](N(Cc2ccc(-c3cccc(C(F)(F)F)c3)o2)C(=O)c2ccc(-c3ccccc3)cc2)c2cc(OCCCO)ccc2N1C(=O)Cc1ccc(OC)cc1` (stereo not given in full) as the compound, how does the composite z-score [1] read?
Answer: -0.0086

Question: What about the composite z-score [2] of the same compound?
Answer: -0.0085

Question: What about the composite z-score (Albumin (Bos taurus)) of the same compound?
Answer: -0.84

Question: What about the composite Z-score [3] of the same compound?
Answer: 0.298 (inactive)

Question: And the composite z-score [4]?
Answer: -0.0647

Question: And the composite z-score [5]?
Answer: -0.0832

Question: And the composite z-score [6]?
Answer: -0.149

Question: And the composite z-score [7]?
Answer: -0.249

Question: And the composite z-score [8]?
Answer: -0.231

Question: And the composite z-score (Sam68 (KHDRBS1))?
Answer: -0.836

Question: What about the composite z-score [9] of the same compound?
Answer: -0.0712

Question: What about the composite z-score [10] of the same compound?
Answer: -1.26

Question: And the composite z-score [11]?
Answer: -0.729

Question: What about the composite z-score [12] of the same compound?
Answer: 0.0685

Question: And the composite z-score [13]?
Answer: -0.0642

Question: What about the composite z-score [14] of the same compound?
Answer: -0.407

Question: And the composite z-score [15]?
Answer: 0.451

Question: And the composite z-score [16]?
Answer: -0.196

Question: And the z-score [17]?
Answer: 1.65

Question: And the composite z-score (Lefty1)?
Answer: -0.128
